Screening data deposited in PubChem BioAssay by Zoeller Lab, School of Medicine, Boston University.
PL synth Enamine: phospholipid synthesis inhibitors, CHO cells, primary screen, ZR-82 cells, Enamine library, screen 3; ZR-82 CHO cells, pyrene fatty acid UV survival, CellTiter Blue; peroxisome-deficient CHO-K1 mutant line; plus DGAT-1, DGAT-2 and ACAT inhibitors; calls only at 10 µM; actives 0.4% (n = 20,000); AID 1347385, 2020;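 active = cell survival signal 2 SD away from solvent-only control wells, confirmed on one or two retests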;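 also: 3 h compound exposure then viability read about one day after UV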
Of the large screens only hits and unclear results are named; the others gave an inactive call. Many of the other results were omitted from the sample, so hits are more common in it than they were.

O=[N+]([O-])c1ccc(N/N=C/c2ccc(-n3nncc3C34CC5CC(CC(C5)C3)C4)cc2)cc1	PL synth Enamine active
NC(=S)N=Nc1c2[nH]c3ccccc3nc-2c2ccccc12	none
O=[N+]([O-])c1cc(C(F)(F)F)cc([N+](=O)[O-])c1N/N=C1/CCCc2ccccc21	none
C=CCNC(=S)N/N=C1\CCc2ccccc21	none
Cc1nc(N)sc1N=Nc1c(Cl)cc(Cl)cc1Cl	none
CNC(=S)N1C(=Nc2ccc(C)cc2C)SCC1C (centres undefined)	none
CN1CCN(NC(=O)CC2CCCC2)CC1	none
O=C1NC(c2ccccc2)(C(F)(F)F)Sc2nc(-c3ccccc3)c(-c3ccccc3)n21 (centres undefined)	none
Cc1nc(N)sc1N=Nc1ccc(F)cc1	PL synth Enamine active
CC(NS(=O)(=O)c1ccc(F)c(F)c1)C12CC3CC(CC(C3)C1)C2 (centres undefined)	none
c1ccc(N=Nc2ccc(-n3nncc3C34CC5CC(CC(C5)C3)C4)cc2)cc1	none
O=C1NC(=S)S/C1=C\c1ccc(-c2nc3ccccc3s2)o1	none
O=[N+]([O-])c1cccc(-n2nncc2C23CC4CC(CC(C4)C2)C3)c1	none
COc1ccc2c(COC(=O)CC34CC5CC(CC(Br)(C5)C3)C4)cc(=O)oc2c1	none
Cc1nc(N)sc1N=Nc1cc(C(F)(F)F)ccc1Cl	PL synth Enamine active
O=[N+]([O-])c1ccc(N/N=C2\CCCCc3ccccc32)cc1	PL synth Enamine active
c1ccc(N/N=C2\CCCc3ccccc32)nc1	none
COc1ccc(/C=C2\N=C(c3ccc(OC)c(OC)c3)OC2=O)cc1	none
Nc1ncc(Cc2ccc(F)cc2)s1	none
O=c1ccc(S(=O)(=O)N2CCCC2)cn1Cc1cc(=O)n2ccsc2n1	none
Cc1n[nH]c(C)n1	none
CN(Cc1ccc(C(F)(F)F)cc1)Cn1nc(-c2ccco2)oc1=S	none
CCC(=O)N(c1nnc(SCC(=O)c2ccc(CC(N)=O)s2)s1)C1CC1	none
CN(C)S(=O)(=O)c1ccc(N=Nc2sc(N)nc2-c2cc(F)ccc2F)cc1	none
O=c1c2cnn(-c3ccccc3)c2ncn1Cc1cc(=O)n2ccsc2n1	none
C=CCOC(=O)CC1Sc2ccccc2NC1=O (centres undefined)	none
CN1CCCN(c2ncnc3sc4c(c23)CCCC4)CC1	none
C/C(=N\N=C(N)N)c1ccco1	none
Fc1ccccc1C1CC(c2ccc(Br)cc2)Nc2nc(-c3ccccc3)nn21 (centres undefined)	none
CN(C)S(=O)(=O)N1CCN(c2ccc([N+](=O)[O-])c(NC3CC3)c2)CC1	none
O=[N+]([O-])c1cc(S(=O)(=O)N/N=C2\CCc3ccccc32)ccc1Cl	none
CN(C)S(=O)(=O)c1ccc(Cl)c(N=Nc2sc(N)nc2-c2cc(F)ccc2F)c1	none
CC(Nc1cc(N2CCNCC2)ccc1[N+](=O)[O-])C12CC3CC(CC(C3)C1)C2 (centres undefined)	PL synth Enamine active
Cc1ccc2nc(COC(=O)C(C)N3C(=O)C4CCCCC4C3=O)cc(=O)n2c1 (centres undefined)	none
c1ccc2c(N=Nc3c4[nH]c5ccccc5nc-4c4ccccc34)cccc2c1	none
Cc1c(C2Sc3ccccc3NC2=O)c2ccccn2c1C1Sc2ccccc2NC1=O (centres undefined)	PL synth Enamine active
O=C(O)CC1Sc2ccccc2NC1=O (centres undefined)	none
O=[N+]([O-])c1ccc(N/N=C2\CCc3ccccc32)cc1	PL synth Enamine active
